Sampled rows, rich in hits. Any-hit rate of the full collection: about 3.4%.
GPR151 ag: activates the human receptor GPR151; activation, % at 11.2 µM; Q8TDV0; PathHunter beta-arrestin GPR151 cells, luminescence; AID 1508602; 1% of 650,000 active; in the data active = activation above about 4.9%;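 note: 0% = median of compound wells and 100% = cells with positive control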
TEAD-YAP block: TEAD-YAP interaction inhibition | HEK-TIYL cells, TEAD-Gal4/YAP UAS-luciferase luminescence | 1.4% of 640,000 active | AID 1259422 | inhibition, % at 9.12 µM; in the data active = inhibition above about 32%;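 note: 0% = median of test compound wells and 100% = reference inhibitor wells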
FBW7 activator: activators of human E3 ligase FBW7 | AlphaScreen FBW7–phospho-cyclin E peptide binding, activator screen | AID 1259310 | normalized activity (activation), % at 26.1 µM | Q969H0 | 0.13% of 650,000 active; in the data active = normalized activity above about 1.9%;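 note: purified mutant Fbw7 with reduced substrate affinity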
Target sequence (Q969H0 whole entry, looked up): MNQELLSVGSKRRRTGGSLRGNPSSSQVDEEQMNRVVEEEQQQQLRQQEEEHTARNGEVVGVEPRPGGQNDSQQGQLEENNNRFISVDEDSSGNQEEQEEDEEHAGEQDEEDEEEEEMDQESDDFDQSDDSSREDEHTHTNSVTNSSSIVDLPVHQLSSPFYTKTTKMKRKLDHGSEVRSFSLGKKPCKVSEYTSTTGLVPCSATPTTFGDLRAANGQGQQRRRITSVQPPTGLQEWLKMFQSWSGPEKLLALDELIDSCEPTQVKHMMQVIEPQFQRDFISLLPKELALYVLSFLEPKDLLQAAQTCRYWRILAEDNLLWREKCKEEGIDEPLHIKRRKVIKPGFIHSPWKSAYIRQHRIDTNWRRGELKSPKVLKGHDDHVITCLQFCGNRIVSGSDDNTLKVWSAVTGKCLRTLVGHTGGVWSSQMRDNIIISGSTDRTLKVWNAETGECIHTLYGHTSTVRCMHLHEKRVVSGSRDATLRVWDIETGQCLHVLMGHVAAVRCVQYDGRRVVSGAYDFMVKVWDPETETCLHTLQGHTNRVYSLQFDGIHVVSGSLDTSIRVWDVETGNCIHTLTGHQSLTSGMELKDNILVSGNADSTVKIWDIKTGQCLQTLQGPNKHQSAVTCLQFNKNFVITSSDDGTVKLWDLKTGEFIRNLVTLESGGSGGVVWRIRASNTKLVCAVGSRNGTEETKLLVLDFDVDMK
MITF inh: inhibitors of human MITF; O75030; 0.91% of 650,000 active; AlphaScreen MITF homodimerization, bead proximity signal; inhibition, % at 2.6 µM; AID 1259374; in the data active = inhibition above about 50%;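 note: 0% = vehicle wells with protein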
GPR151 confirm: human GPR151 activation, confirmation screen | activation, % at 11.2 µM | GPR151 PathHunter beta-arrestin cells, luminescence, 90 min; % of EA-reagent control over plate median | 6,700 tested, under 10 active | shares compounds with GPR151 ag;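 active = mean percent activation across replicates above the confirmation screen cutoff of 4.91%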
GPR119 ag: activates human GPR119 in a GPR151 counter-screen; activation, % at 11.2 µM; 0.3% of 6,700 active; GPR119 PathHunter beta-arrestin cells, luminescence, 90 min; 0 = compound-well median, 100 = enzyme-acceptor control; AID 1508611; shares compounds with GPR151 ag;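 active = mean percent activation in the counterscreen above 29.09%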;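 note: counterscreen on off-target GPR119 to flag nonselective hits from the GPR151 activator screen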
The depositor's hits bear a star; / = no result shown; ! = not confirmed by another sample.

SMILES	GPR151 ag	TEAD-YAP block	FBW7 activator	MITF inh	GPR151 confirm	GPR119 ag
O=C(Nc1cccc(Cl)c1)C1C2C=CC3(O2)C1C(=O)N(CCN1CCOCC1)C3C(=O)NC1CCCCC1 (configuration not stated)	-1.5	2.2	0.3	2.1	/	/
COc1ccc(/C=c2\sc3nc(-c4ccccc4OC)nn3c2=O)cc1	3.1	-2.2	-0.2	-3.4	/	/
CC(C)(C)c1nnc(N/N=C/c2ccc(O)cc2)[nH]c1=O	2.2	13.6	-0.1	3.3	/	/
CCOC(=O)/C(C#N)=C(\C)c1ccccc1	7.0*	-4.7	0.2	6.7	1.5	8.3
CCOC(=O)C(C)Oc1ccc2c(=O)c(Oc3ccc(OC)cc3)coc2c1 (configuration not stated)	-0.2	7.1	0.2	2.9	/	/
CSc1nc2n(n1)C(c1ccccc1)/C(=N/O)C(C)=N2 (configuration not stated)	0.4	5.1	0.4	11.2	/	/
O=S(=O)(c1ccc(Cl)cc1Br)N1CCN(Cc2ccccc2)CC1	6.2*	-6.1	-0.1	-1.8	0.5	-9.3
CCOC(=O)c1ccoc1CN1CCN(c2cccc(C)c2C)CC1	0.0	1.6	0.3	5.7	/	/
COc1ccc(CCNc2nc(-c3ccc(C(N)=O)cc3)nc3c2ncn3C(C)C)cc1	-1.1	18.4	0.0	13.8	/	/
COc1ccc(OC)c(C2C=C(c3cccc(Br)c3)Nc3ncnn32)c1 (configuration not stated)	1.5	11.7	-0.1	2.9	/	/
CCOC(=O)N1CCN(c2c(NCc3ccc(Cl)cc3)c(=O)c2=O)CC1	4.9*	53.2*	0.1	2.4	-0.2	-8.0
COc1cc(C(=O)Nc2ccc(O)cc2C)cc(OC)c1OC	-0.6	-0.7	0.1	12.0	/	/
Cc1cnn(C)c1C(=O)Nc1c2c(nn1-c1nc3ccccc3s1)CCC2	19.8*	1.4	0.1	3.9	-0.2	-2.4
O=C(Nc1ccc2c(c1)OCCO2)Nc1nnc(N2CCCC2)s1	5.7*	-18.8	-0.2	1.0	0.3	-0.8
CCN(CC)C(=O)NCc1noc2ccccc12	5.3*	-6.8	0.5	0.2	0.7	5.7
CC(=O)Nc1ccc(-c2csc(NC(=O)COc3cccc(C(C)=O)c3)n2)cc1	2.4	15.9	-0.1	-8.2	/	/
CC(C)N(CCNC(=O)c1ccc2nc(Nc3ccnn3C)sc2c1)C(C)C	6.8*	-10.7	-0.1	-1.4	-0.8	-15.8
CCOc1cccc(-c2cc(C(=O)N/N=C(\C)c3cccs3)[nH]n2)c1	1.4	-9.5	0.1	13.7	/	/
CCc1ccc(C2=NC(c3ccc(C)cc3)NC(c3ccccc3O)C2)cc1 (configuration not stated)	-2.2	-47.2	0.4	12.3	/	/
O=[N+]([O-])c1ccc(Nc2nc(-c3ccccc3)cs2)cc1	6.1*	-36.1	0.6	23.0	0.7	14.6
Cc1ccc(Cn2c(CN3CCCC(C)C3)nc3c2c(=O)n(C)c(=O)n3C)cc1 (configuration not stated)	4.9*	10.5	-0.2	-9.7	0.6	-3.6
CCCOc1ccc(NC(=O)CC2C(=O)N(c3ccc(Cl)cc3)C(=S)N2Cc2ccncc2)cc1 (configuration not stated)	6.3*	0.8	0.1	4.0	1.8	-6.5
CC1=C(C#N)C(=O)N(C)C(=O)/C1=C/c1ccc(-c2cccc(Cl)c2C)o1	5.0*	-1.4	-0.6	-12.3	-0.5	-6.0
Cc1ccnc(NC(=O)C2(c3cccs3)CCOCC2)c1	5.3*	19.7	0.0	-6.9	-1.2	-4.7
O=C(Nc1nncs1)c1cccc(I)c1	5.4*	2.7	-0.3	-8.0	1.3	5.0
SMILES	GPR151 ag	TEAD-YAP block	FBW7 activator	MITF inh	GPR151 confirm	GPR119 ag
OC(CNC1CCCC1)COc1ccc2c(c1)CCC2 (configuration not stated)	12.0*	8.6	-0.2	-7.7	-1.4	-10.5
CCCc1cc(N2CCN(CCOc3ccc(Cl)cc3)CC2)n2c(nc3ccccc32)c1C#N	-1.3	0.8	0.1	12.5	/	/
COc1ccccc1/C=C(\NC(=O)c1ccccc1)C(=O)Nc1cccc(C(C)=O)c1	5.8*	1.9	0.0	12.3	-1.2	-9.0
O=C(C1CCCO1)N(c1ccc(Cl)cc1)C1C=CS(=O)(=O)C1 (configuration not stated)	9.6*	-9.4	0.0	9.9	0.5	1.5
CCOc1ccc(C)cc1S(=O)(=O)n1c(C)nc2ccccc21	7.2*	0.4	-0.2	-3.3	0.4	3.2
CCOCCCNC(=O)CN1CC(=O)N2CCCC2C1=O (configuration not stated)	-2.7	0.5	1.0	12.7	/	/
O=C(NCc1cccc(C(F)(F)F)c1)c1ccc2nc(-c3ccc(N4CCOCC4)nc3)sc2c1	-0.9	-5.3	0.1	5.5	/	/
CS(=O)(=O)N(CC(N)=O)c1ccc(Cl)c(Cl)c1	0.4	-4.0	0.2	1.1	/	/
CN(C)c1ccc(-c2cnc3ccc(NCc4ccccn4)nn23)cc1	1.0	9.4	0.0	-1.8	/	/
COC(=O)c1sc(NC(=O)c2sc3ccccc3c2Cl)nc1C	1.8	-58.5	0.1	28.2	/	/
Cc1ccc(C(=O)COC(=O)/C=C/c2ccc([N+](=O)[O-])cc2)cc1	1.1	-2.3	0.0	1.2	/	/
CC12CCC(C(=O)NCc3ccccc3)(OC1=O)C2(C)C (configuration not stated)	5.3*	7.1	-0.1	-14.8	0.4	7.4
O=C(NCc1ccco1)/C(=C/c1ccccc1)NC(=O)c1cccc(Br)c1	5.2*	7.9	-0.1	-4.7	-0.7	-10.4
COCCn1c(SCC#N)nnc1-c1cnccn1	0.5	1.0	0.1	-3.1	/	/
CC1CC(C)CN(C(=O)c2ccc(N3CC4CC(C3)c3cccc(=O)n3C4)c(NC(=O)c3ccc(F)cc3)c2)C1 (configuration not stated)	6.3*	-6.5	0.0	-8.1	-0.3	5.2
CC(C)C(NC(=O)c1ccccc1F)C(=O)OCC(=O)c1ccc(F)cc1 (configuration not stated)	9.3*	-8.9	-0.1	2.5	-0.5	0.0
O=C(c1ccco1)N1CCN(c2nccn3c(-c4ccc(O)cc4)cnc23)CC1	-0.3	-2.8	0.0	22.7	/	/
COc1ccc(S(=O)(=O)Nc2cccnc2)cc1I	5.1*	-3.9	0.1	-5.4	0.4	-1.4
Cc1ccc(CN2C(=O)CSc3ccc(NC(=O)Nc4nc(C)cc(C)n4)cc32)cc1	7.4*	-14.8	0.0	2.6	-0.1	-0.6
c1cc(CNc2nc3nonc3nc2NC2CC2)c2cc[nH]c2c1	5.5*	-1.1	-0.1	9.9	-0.2	7.6
COc1ccc(C)cc1S(=O)(=O)n1c(C)nc2ccccc21	-0.9	-14.1	0.0	-1.4	/	/
CCCCOc1ccc(N2CC(C(N)=O)CC2=O)cc1 (configuration not stated)	-0.5	-1.6	0.0	10.3	/	/
COc1cc(C2NC(=O)C(=O)/C2=C(/O)c2ccccc2)ccc1O (configuration not stated)	-0.7	-8.4	-0.3	43.4	/	/
CCOc1ccc(NC(=O)c2cccnc2)c([N+](=O)[O-])c1	5.8*	46.2*	0.0	-0.5	1.0	8.5
